Data taken from PubChem BioAssay (NCI).
This is part of a sample that, as a whole, favours compounds with a hit. Of some 79,000 tested, about 15% had one in any assay. Calls of active or inactive are those of the source. Rule as the data show it: active = growth inhibition above about 70%; inactive = the rest.

Key:
[1] = NCI Yeast Anticancer Drug Screen. Data for the rad52 strain (AID 147);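 also: 0% = growth of vehicle-treated control cultures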; conditions: S. cerevisiae rad52 mutant growth inhibition, stronger effect = higher value
Summary of the method: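 Genetically altered yeast (DNA damage repair defect) treated with compound; inhibition calculated relative to vehicle.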

[2] = NCI Yeast Anticancer Drug Screen. Data for the wt1 strain (AID 149);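 also: 0% = growth of vehicle-treated wt1 cultures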; conditions: S. cerevisiae wt1 strain (SPY 50644) growth inhibition, stronger effect = higher value
Summary of the method: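 Each compound is tested on wt1 yeast and the loss of growth versus vehicle gives the inhibition value.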

[3] = NCI Yeast Anticancer Drug Screen. Data for the rad50EPP+ strain (AID 151);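 also: 0% = growth of vehicle-treated control cultures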; conditions: S. cerevisiae rad50 mutant strain, stronger effect = higher value
Summary of the method: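 Strain rad50EPP+; compound exposure; % growth inhibition vs vehicle.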

[4] = NCI Yeast Anticancer Drug Screen. Data for the rad50 strain (AID 155);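 also: 0% = growth of vehicle-only cultures of the same strain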; conditions: S. cerevisiae rad50 strain growth inhibition, stronger effect = higher value
Summary of the method: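 Vehicle-treated cultures provide the reference for the growth inhibition reported for compound-exposed, repair-deficient yeast.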

[5] = NCI Yeast Anticancer Drug Screen. Data for the mec2-1 strain (AID 157); conditions: S. cerevisiae mec2-1 strain, stronger effect = higher value
Summary of the method: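 Cells of the genetically defined mec2-1 yeast strain are incubated with test compound. Inhibition of growth is calculated against vehicle-treated controls.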

[6] = NCI Yeast Anticancer Drug Screen. Data for the rad14 strain (AID 159);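 also: 0% = growth of vehicle-treated control cultures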; conditions: S. cerevisiae rad14 strain growth inhibition, stronger effect = higher value
Summary of the method: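 Inhibition of growth is reported for a repair-deficient yeast mutant following compound treatment, calculated relative to cultures that received vehicle.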

[7] = NCI Yeast Anticancer Drug Screen. Data for the sgs1 mgt1 strain (AID 161);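 also: 0% = growth of cultures given vehicle only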; conditions: S. cerevisiae sgs1 mgt1 strain, stronger effect = higher value
Summary of the method: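 Read-out: growth inhibition vs vehicle controls. Cells: mutant yeast strain deficient in DNA damage repair.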

[8] = NCI Yeast Anticancer Drug Screen. Data for the CLN2oe strain (AID 163);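 also: 0% = growth of vehicle-only control cultures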; conditions: S. cerevisiae CLN2oe strain, stronger effect = higher value
Summary of the method: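 Strain altered in cell-cycle control, incubated with compound; growth compared to solvent-treated controls.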

[9] = NCI Yeast Anticancer Drug Screen. Data for the cln2 rad14 strain (AID 165);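 also: 0% = growth equal to vehicle treated cultures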; conditions: S. cerevisiae cln2 rad14 strain, stronger effect = higher value
Summary of the method: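 The screen exposed genetically defined yeast (cln2 rad14) to test compounds and scored growth inhibition relative to vehicle-treated controls.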

[10] = NCI Yeast Anticancer Drug Screen. Data for the bub3 strain (AID 167); conditions: S. cerevisiae bub3 mutant strain, stronger effect = higher value
Summary of the method: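 Mutant yeast screening strain plus compound; vehicle-treated cultures serve as the 0% inhibition reference.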

[11] = NCI Yeast Anticancer Drug Screen. Data for the wt2 strain (AID 169); conditions: S. cerevisiae wt2 strain growth inhibition, stronger effect = higher value
Summary of the method: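 Steps: yeast strain treated with compound; growth recorded; inhibition calculated relative to cultures given vehicle alone.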

[12] = NCI Yeast Anticancer Drug Screen. Data for the mlh1 strain (AID 171);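 also: 0% = growth of vehicle-treated control cultures of the same strain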; conditions: S. cerevisiae mlh1 strain growth inhibition, stronger effect = higher value
Summary of the method: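 Yeast screen: mutant strain plus compound, growth scored against vehicle control wells.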

[13] = NCI Yeast Anticancer Drug Screen. Data for the sgs1 strain (AID 173);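 also: 0% = growth of vehicle-only control cultures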; conditions: S. cerevisiae sgs1 mutant, stronger effect = higher value
Summary of the method: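 Inhibition of yeast growth served as the measure. The mutant strain was treated with each compound, and growth was normalised to cultures receiving vehicle alone.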

[14] = NCI Yeast Anticancer Drug Screen. Data for the mlh1 rad18 strain (AID 175); conditions: S. cerevisiae mlh1 rad18 strain growth inhibition, stronger effect = higher value
Summary of the method: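 Compound-treated yeast growth, normalised to vehicle controls. Strain bears defined DNA repair mutations.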

[15] = NCI Yeast Anticancer Drug Screen. Data for the rad18 strain (AID 177); conditions: S. cerevisiae rad18 mutant growth inhibition, stronger effect = higher value
Summary of the method: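 Inhibition values reflect reduced yeast growth compared with vehicle-treated controls, using a strain engineered with a DNA damage repair defect.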

[16] = at 5.0 µM (retest, dose inferred, filed as 0.5)
[17] = at 50.0 µM (retest, dose inferred, filed as 5.0)

Measured: growth inhibition

Nc1nc(N)c2c(n1)CCC(S(=O)(=O)c1ccc3ccccc3c1)C2 (stereo not drawn)
inactive: [1]; at 1.2 µM 26% | [1]; at 3.7 µM 44% | [1]; at 11.0 µM 54% | [1]; at 33.0 µM 62% | [1]; at 100.0 µM 65% | [2]; at 1.2 µM -2% | [2]; at 3.7 µM 14% | [2]; at 11.0 µM 12% | [2]; at 33.0 µM 19% | [2]; at 100.0 µM 15% | [3]; at 1.2 µM 23% | [3]; at 3.7 µM 35% | [3]; at 11.0 µM 39% | [3]; at 33.0 µM 40% | [3]; at 100.0 µM 40% | [4]; at 1.2 µM -3% | [4]; at 3.7 µM 13% | [4]; [16] 56% | [4]; at 11.0 µM 32% | [4]; at 33.0 µM 45% | [4]; at 50.0 µM 49.2% | [4]; at 100.0 µM 54% | [5]; at 1.2 µM 14% | [5]; at 3.7 µM 46% | [5]; at 11.0 µM 65% | [6]; at 1.2 µM -2% | [6]; at 3.7 µM -6% | [6]; at 11.0 µM -11% | [6]; at 33.0 µM -8% | [6]; at 100.0 µM -4% | [7]; [16] 49% | [7]; [17] 60% | [7]; at 50.0 µM 36% | [8]; at 1.2 µM -3% | [8]; at 3.7 µM 6% | [8]; at 11.0 µM 0% | [8]; at 33.0 µM 8% | [8]; at 100.0 µM 6% | [9]; [16] 5% | [9]; [17] 7% | [9]; at 50.0 µM 6.95% | [10]; at 1.2 µM -41% | [10]; at 3.7 µM -27% | [10]; [16] 32% | [10]; at 11.0 µM -27% | [10]; at 33.0 µM 3% | [10]; [17] 30% | [10]; at 50.0 µM -7.8% | [10]; at 100.0 µM 2% | [11]; at 1.2 µM -35% | [11]; at 3.7 µM -8% | [11]; at 11.0 µM 1% | [11]; at 33.0 µM 5% | [11]; at 100.0 µM 23% | [12]; at 1.2 µM -5% | [12]; at 3.7 µM 3% | [12]; at 11.0 µM 8% | [12]; at 33.0 µM 10% | [12]; at 100.0 µM 9% | [13]; at 1.2 µM 16% | [13]; at 3.7 µM 45% | [13]; at 11.0 µM 55% | [13]; at 33.0 µM 56% | [13]; at 100.0 µM 44% | [14]; [16] 48% | [14]; [17] 54% | [14]; at 50.0 µM 13.6% | [15]; at 1.2 µM 7% | [15]; at 3.7 µM 1% | [15]; at 11.0 µM 8% | [15]; at 33.0 µM 20% | [15]; at 100.0 µM 22%
active: [4]; [17] 72% | [5]; [16] 83% | [5]; at 33.0 µM 80% | [5]; [17] 91% | [5]; at 50.0 µM 84.9% | [5]; at 100.0 µM 80%
